This is a sample that favours compounds with a hit; in the whole collection about 5.1% have one here.
Tau fil binding = binds recombinant human tau filaments | AID 596 | P10636 | 71,000 compounds, 2% hits | recombinant tau filaments, thioflavin S fluorescence, 15 h; filaments grown with octadecylsulfate alongside compound | Potency, µM (titrated, usually from 57.1 µM);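 further: actives lower thioflavin S fluorescence by blocking filaments or displacing dye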
Target sequence (P10636 whole entry, looked up): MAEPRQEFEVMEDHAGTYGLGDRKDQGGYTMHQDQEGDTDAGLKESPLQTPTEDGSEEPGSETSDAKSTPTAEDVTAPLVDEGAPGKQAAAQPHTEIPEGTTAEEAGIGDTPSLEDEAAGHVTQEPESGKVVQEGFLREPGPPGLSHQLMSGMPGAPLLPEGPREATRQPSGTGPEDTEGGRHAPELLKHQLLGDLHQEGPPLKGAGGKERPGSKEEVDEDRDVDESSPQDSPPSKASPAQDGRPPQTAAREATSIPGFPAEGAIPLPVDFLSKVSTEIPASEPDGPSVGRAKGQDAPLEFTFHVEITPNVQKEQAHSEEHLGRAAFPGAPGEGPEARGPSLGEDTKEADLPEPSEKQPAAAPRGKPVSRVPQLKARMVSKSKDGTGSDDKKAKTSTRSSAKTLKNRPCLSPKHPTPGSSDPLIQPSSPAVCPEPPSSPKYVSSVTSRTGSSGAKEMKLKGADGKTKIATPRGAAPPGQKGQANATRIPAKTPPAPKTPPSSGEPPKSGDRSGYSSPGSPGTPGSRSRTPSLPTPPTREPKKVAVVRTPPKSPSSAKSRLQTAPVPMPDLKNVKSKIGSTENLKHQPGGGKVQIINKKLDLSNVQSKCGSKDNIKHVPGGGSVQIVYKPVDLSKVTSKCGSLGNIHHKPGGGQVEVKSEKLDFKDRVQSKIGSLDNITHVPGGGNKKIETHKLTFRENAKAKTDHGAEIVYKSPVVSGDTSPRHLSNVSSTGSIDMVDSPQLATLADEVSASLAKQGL
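Recombinant tau protein (human, 1 uM final) plus 30 uM ODS in HEPES pH 7.4 with NaCl, DTT and thioflavine S. Compound present from the start; fluorescence at 510 nm after 15 h, 37 C.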
HEK293 cAMP cs = parental HEK293 cAMP activation (counter-screen). AID 938. 73,000 compounds, 2.5% hits. Potency, µM (top dose mostly 57.1 µM), actives largely listed as activators. parental HEK293 CNG cAMP sensor, membrane potential fluorescence; further: nearly all actives have a fitted effect of over 55% in size
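Counterscreen for endogenous-receptor signalling: CNG-channel HEK 293 cells report cAMP rise by membrane depolarization. After 60 min dye equilibration with 100 uM RO 20-1724, compounds incubated 30 min before bottom-read fluorescence at 590 nm.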
Hsp90 Hop PPI = changes Hsp90-Hop TPR2A binding signal, up or down. AlphaScreen TPR2A-His6 binding biotin-Hsp90 C-terminal peptide. 71,000 compounds, 0.44% hits. Potency, µM (highest dose often 57 µM). AID 595; active means well fitted curve in either direction with a large enough effect; inconclusive means small, poorly fitted or top-dose-only effect, or another doubt
DNA Pol III inh = inhibitors of bacterial DNA polymerase III holoenzyme | Potency, µM (series often up to 57.1 µM) | 71,000 compounds, 0.25% hits | reconstituted DNA polymerase III holoenzyme replication, biochemical | AID 603
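Reconstituted *E. coli* holoenzyme (0.35 nM Pol III, 1 nM beta, 154 nM SSB, 2 nM primase) was preincubated with compound for 15 min at RT. Synthesis on 1.4 nM ssM13Gori ran 35 min, then was stopped with PicoGreen/EDTA and read as dsDNA fluorescence.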
TSHR agonist = agonists of human thyroid stimulating hormone receptor | AID 926 | HEK293-CNG-TSHR cells (CNG channel as cAMP sensor), membrane potential dye, cAMP | 73,000 compounds, 0.48% hits | P16473 | Potency, µM (series often up to 57.1 µM), most hits filed as activators; active means well fitted activation curve with a large enough effect in the main read-out, with a control signal flat, not every such curve was filed as active; inconclusive means small, poorly fitted or top-dose-only effect, or a change in a side signal; inactive means no such curve, though single readings can be large or run the other way; reference of the percent scale not stated here;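 further: the control signal comes from parental cells without the receptor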
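HEK 293 cells stably expressing TSHR and a modified CNG channel, with CNG-only parental cells as counterscreen, were preloaded 60 min at room temperature with membrane potential dye containing 100 uM RO 20-1724. Compound exposure was 30 min, and depolarization was read as fluorescence at 590 nm.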
A number is an active result; . = inactive; ? = inconclusive; / = no result given; [ ] = another dose, or the depositor's remark. Unless noted, the call rests on the fitted dose curve; in most records, active means well fitted curve in the direction sought with a large enough effect; inconclusive means small, poorly fitted or top-dose-only effect, or another doubt; inactive means no such curve, though single readings can be large; an effect the other way counts as inactive or inconclusive.

SMILES | Tau fil binding | HEK293 cAMP cs | Hsp90 Hop PPI | DNA Pol III inh | TSHR agonist
c1ccc(-c2cc3c(N4CCOCC4)ncnc3s2)cc1 | ? | . | . | . | .
CC(=O)N1CCN(c2ccc(Nc3ncnc4c3oc3ccccc34)cc2)CC1 | 25µM | . | . | . | .
O=C(c1cc2nc3c(c(C(F)(F)F)n2n1)CCc1ccccc1-3)N1CCN2CCCC2C1 (stereo not drawn) | 12.6µM | . | ? | . | .
CCOc1ncccc1C(=O)OCc1cc(=O)n2c(n1)sc1ccccc12 | . | . | . | . | .
COc1ccc(-c2nc3cnc(N4CCOCC4)nc3n(C)c2=O)cc1 | . | . | . | . | .
COc1ccc(-c2nnc(SCc3nnc(-c4ccc(Cl)cc4)o3)n2-c2ccccc2)cc1 | . | 16µM | . | . | ?
Cc1noc(C)c1C(=O)N1CCC[C@@]2(CCN(Cc3cc(C(F)(F)F)cc(C(F)(F)F)c3)C2)C1 | . | . | . | . | .
CC(C)[C@@H]1[C@H]2CC[C@H](C2)[C@H]1N | . | . | . | . | .
Oc1c(C(c2ccccc2)N2CCN(Cc3ccccc3)CC2)sc2ncnn12 (stereo not drawn) | . | 31.6µM | . | . | ?
COc1cc(NC(=O)c2ccc(Cl)cc2)c(OC)cc1NC(=O)CN1CCOCC1 | 20µM | . | . | . | .
CCOCCCN(C(=O)CNC(=O)c1ccco1)C(C(=O)NC1CCCC1)c1ccccc1C (stereo not drawn) | . | 31.6µM | . | . | ?
Cc1ccccc1-c1nccc(NCCN2CCOCC2)n1 | . | ? | . | . | ?
C=CC1=C(C)C2=NC1=CC1=NC(=CC3=NC(=CC4=NC(=C2)C(C)=C4CCC(=O)O)C(CCC(=O)O)=C3C)C(C=C)=C1C.[Zn] | 0.79µM | . | 5µM | 25µM | ?
COc1cccc(NC(=O)c2ccccc2-c2nc(-c3ccccc3)no2)c1 | . | 10µM | . | . | ?
CCOc1ccccc1NC(=O)c1cc(Cl)ccc1NC(=O)c1ccco1 | . | 25µM | . | . | ?
CCOC(=O)c1cnc2ccccc2c1NCCO | . | . | . | . | .
CC1CCN(c2nncc3ccccc23)CC1 | . | . | . | . | .
Cc1noc(C)c1-c1nc(NCc2cccnc2)c2ccccc2n1 | . | . | . | . | /
CCCC(c1nnnn1Cc1cccs1)N1CCN(c2ccc(OC)cc2)CC1 (stereo not drawn) | . | ? | . | . | ?
c1ccc2c(-n3ccnc3)nc(-c3ccoc3)nc2c1 | . | . | . | . | .
O=c1cnc2cncnc2n1Cc1ccccc1 | . | . | . | . | 25µM
Cc1ccc(N=Cc2cccc(O)c2O)c(C)c1 | / | . | / | / | .
COC(=O)[C@@]1(Cc2ccc(OC)cc2)[C@H]2c3cc(C(=O)N(C)C)n(C)c3C[C@H]2CN1C(=O)c1ccccc1 | . | ? | . | . | ?
CCCOc1ccc(C(=O)C(c2ccccc2)N2CCOCC2)cc1 (stereo not drawn) | . | 25µM | . | . | ?
O=C(COc1ccc(Cl)cc1)Nc1ccccc1N1CCOCC1 | . | 16µM | . | . | ?
SMILES | Tau fil binding | HEK293 cAMP cs | Hsp90 Hop PPI | DNA Pol III inh | TSHR agonist
COc1ccc(C(=O)COC(=O)CN2CC(=O)Oc3ccccc32)cc1Br | . | . | 6.3µM | . | .
Cc1noc(/C=C/c2ccco2)c1S(=O)(=O)N1CCC(C(=O)N2CCc3ccccc3C2)CC1 | . | . | . | . | .
Cc1cc(NC(=O)COC(=O)c2cccc(S(=O)(=O)N3CCOCC3)c2)no1 | . | . | . | . | .
CCc1nc(Nc2ccc(N3CCN(C(C)=O)CC3)cc2)c2oc3ccccc3c2n1 | 20µM | . | . | . | .
CCCCn1c(SCc2nnc(-c3ccccc3)o2)nc2c1c(=O)n(C)c(=O)n2C | . | 25µM | . | . | ?
CC(=O)N1CCN(c2ccc(NCc3cccs3)cc2)CC1 | 25µM | . | . | . | .
O=C(c1csnn1)N1CCC[C@@]2(CCN(c3ccccn3)C2)C1 | . | . | . | . | .
COc1ccc(-n2c(SCc3nnc(-c4ccccc4)o3)nnc2-c2ccccc2)cc1 | . | 20µM | . | . | ?
Cc1ccc(C)c(N2CCN(S(=O)(=O)c3ccc4c(c3)OCCO4)CC2)c1 | . | . | . | . | 25µM
C=CCn1c(SCC(=O)c2ccccc2)nnc1-c1cc2ccccc2o1 | . | 32µM | . | . | ?
O=c1[nH]c(SCc2c(Cl)c(Cl)c(Cl)c(Cl)c2Cl)nc(=S)[nH]1 | .[11.4 µM] | .[11.4 µM] | .[11 µM] | .[11.4 µM] | .[11.4 µM]
O=C(NCCc1ccc(Cl)cc1)C1CCN(S(=O)(=O)N2CCCCC2)CC1 | . | ? | . | . | ?
CCN(Cc1cc2ccccc2[nH]c1=O)S(=O)(=O)c1ccccc1 | 12.6µM | . | . | . | .
O=S(=O)(c1cccs1)N1CN(Cc2cccs2)c2nc3ccccc3nc21 | . | ? | . | . | ?
CCCC(c1nnnn1Cc1ccc(OC)cc1)N1CCN(c2ccccc2OC)CC1 (stereo not drawn) | . | 25.1µM | . | . | ?
CCOC(=O)c1c(C)c(C(=O)Nc2ccc(N(C)C)cc2)c(C)n1CC | 16µM | . | . | . | .[11.4 µM]
COC(=O)[C@@]1(Cc2ccc(OC)cc2)[C@H]2c3cc(C(=O)N4CCCC4)n(Cc4cc(C)n(C)n4)c3C[C@H]2CN1C(=O)c1ccccc1 | . | 13µM | . | . | ?
COc1ccc(Cl)cc1C(=O)N(Cc1nc(-c2cccc(C)c2)no1)C(C)C | . | .[11.4 µM] | .[2.3 µM] | . | 25µM
O=C(O)CNC(=O)[C@H]1NC(C(F)(F)F)(C(F)(F)F)OC1(C(F)(F)F)C(F)(F)F | .[11.4 µM] | .[11.4 µM] | .[11 µM] | .[11.4 µM] | .[11.4 µM]
COc1ccc(/C=C/N(CCc2ccc(OC)c(OC)c2)C(C)=O)cc1 | / | .[11.4 µM] | / | / | .[11.4 µM]
CC1CCN(C(c2ccccc2)c2nnnn2C(C)(C)C)CC1 (stereo not drawn) | . | 20µM | . | . | ?
COc1ccc2c(C(=O)CN(C)C3CCCCC3)c[nH]c2c1 | 25µM | . | . | . | .
CCOc1ccc(NC2c3ccccc3C(=O)N2Cc2ccco2)cc1 (stereo not drawn) | 16µM | . | . | . | .
O=C1c2ccccc2C(Nc2cccnc2)N1Cc1ccc2c(c1)OCO2 (stereo not drawn) | . | . | .[2.3 µM] | . | .
CN(C)c1ccc(NC(=O)Cn2ncn3c(cc4ccccc43)c2=O)cc1 | 13µM | . | . | . | .
SMILES | Tau fil binding | HEK293 cAMP cs | Hsp90 Hop PPI | DNA Pol III inh | TSHR agonist
O=C(O)CSCc1cccc2ccccc12 | .[11.4 µM] | .[11.4 µM] | .[11 µM] | .[11.4 µM] | .[11.4 µM]
CCOC(=O)c1cnc2c(C(=O)OC)cccc2c1NCc1ccco1 | 13µM | . | . | . | .
CN1CCN(c2ncc3nc(-c4ccc(Cl)cc4)c(=O)n(Cc4cccs4)c3n2)CC1 | 2µM | ? | . | . | ?
CCCC(c1cc(C(C)(C)C)c(O)cc1C)c1cc(C(C)(C)C)c(O)cc1C | .[11.4 µM] | .[11.4 µM] | .[11 µM] | .[11.4 µM] | .[11.4 µM]
Cc1ccc(S(=O)(=O)N2CCC(C(=O)NC3CCCCCC3)CC2)cc1 | .[11.4 µM] | .[11.4 µM] | .[11 µM] | .[11.4 µM] | .[11.4 µM]
COC(=O)C1=C(C)OC(N)=C(C#N)C1c1ccccc1 (stereo not drawn) | . | . | . | . | .
Cc1ccc(C)c(OCC(=O)Nc2nonc2NC(=O)COc2cc(C)ccc2C)c1 | . | 25.1µM | . | . | ?
O=c1oc2ccccc2n1CSC1=NCCS1 | . | . | . | . | .

Bioassay records deposited in PubChem by National Center for Advancing Translational Sciences (NCATS).
